Measurements reported in PubChem BioAssay (NCATS).
Where “and” joins values, the source holds several entries; their conditions need not be identical. Identical values can stand only once. Records with an inconclusive call do not appear. Calls of active or inactive are those of the source. Unless noted, calls follow the shape of the dose curve; as a rule, active = well fitted curve in the direction sought with a large enough effect; inconclusive = small, poorly fitted or top-dose-only effect, or another doubt; inactive = no such curve, though single readings can be large; an effect the other way counts as inactive or inconclusive.

Experiments:
[1] = molecular target: Calcium and integrin-binding protein 1 (Homo sapiens) (UniProt Q99828); assay: Primary qHTS for Identification of Calcium Integrin Binding Protein 1 (CIB1) Competitor (AID 1508620); conditions: CIB1-GST / FITC-alphaIIb peptide fluorescence polarization; series mostly up to 114 µM;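 also: GST tagged CIB1 binding a fluorescein labelled alphaIIb integrin peptide tracer; top concentration of the series differs between compounds; % is scaled to controls: 0 for no effect and ±100 for the full control effect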
Outline: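 CIB1-GST (1 uM final) and compound incubated 15 min at room temperature before adding FITC-alphaIIb peptide tracer (100 nM final). Competition for binding read by fluorescence polarization (ex 480, em 540) after another 15 min at room temperature.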

[2] = molecular target: Cytochrome P450 2D6 (Homo sapiens) (UniProt P10635); assay: Cytochrome P450 family 2 subfamily D member 6 (CYP2D6) small molecule antagonists: luciferase biochemical (cell-free) qHTS assay (AID 1645840; active = well fitted curve in the direction sought with a large enough effect in the repeat runs; an effect the other way counts as inactive or inconclusive; also: nearly all actives have a fitted effect of over 55% in size; also: potency is read from the fitted curve at half-maximal effect; as to activity change, negative = inhibition: % is scaled to controls: 0 for no effect and ±100 for the full control effect); conditions: P450-Glo CYP2D6 enzyme, luciferin luminescence, 1 h; series mostly up to 57.4 µM
Outline: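 P450-Glo luminescent screen: recombinant CYP2D6 enzyme–proluciferin substrate mix preincubated with compound 10 min at room temperature, then NADPH regeneration added for 1 h at room temperature. Detection reagent added for 20 min; luciferin light read as relative luminescence units.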

[3] = Primary qHTS for inhibitors of nuclear receptor binding SET domain protein 2 (NSD2) in an isogenic RCH-ACV NSD2 p.E1099K mutant (9B) (AID 1645876); conditions: RCH-ACV NSD2 E1099K (9B) viability, CellTiter-Glo, 72 h; series mostly up to 44.9 µM; also: nearly all actives have a fitted effect of over 70% in size; also: potency is read from the fitted curve at half-maximal effect
[4] = Primary qHTS for inhibitors of nuclear receptor binding SET domain protein 2 (NSD2) in an RCH-ACV wild type WT cells (2C) (AID 1645877); conditions: RCH-ACV (leukaemia line) NSD2 WT (2C) viability, CellTiter-Glo, 72 h; series mostly up to 44.9 µM; also: nearly all actives have a fitted effect of over 70% in size; also: potency is read from the fitted curve at half-maximal effect; as to activity change, negative = cell killing: % is scaled to controls: 0 for no effect and ±100 for the full control effect
[5] = molecular target: Catechol O-methyltransferase (Homo sapiens) (UniProt P21964); assay: Confirmatory Screen for Target Class Profiling of Small Molecule Inhibitors of Methyltransferases (AID 1745852; calls by dose curve; as to activity change, negative = inhibition: % is scaled to controls: 0 for no effect and ±100 for the full control effect); conditions: MTase-Glo luminescence, SAH detection, recombinant enzyme; measured here: COMT max response; stronger effect = lower value
[6] = molecular target: Guanidinoacetate N-methyltransferase (Homo sapiens) (UniProt Q14353); assay: as above; conditions: MTase-Glo luminescence, SAH detection, recombinant enzyme; activity change, negative = inhibition: at 57.3 µM (top of the series) unless noted; series mostly up to 57.3 µM
[7] = molecular target: Nicotinamide N-methyltransferase (Homo sapiens) (UniProt P40261); assay: as above; conditions: MTase-Glo luminescence, SAH detection, recombinant enzyme; measured here: NNMT max response; stronger effect = lower value
[8] = molecular target: Phenylethanolamine N-methyltransferase (Homo sapiens) (UniProt P11086); assay: as above; conditions: MTase-Glo luminescence, SAH detection, recombinant enzyme; measured here: PNMT max response; stronger effect = lower value
[9] = molecular target: Cytochrome P450 2C9 (Homo sapiens) (UniProt P11712); assay: Cytochrome P450 family 2 subfamily C member 9 (CYP2C9) small molecule antagonists: luciferase biochemical (cell-free) qHTS assay (AID 1645842; active = well fitted curve in the direction sought with a large enough effect in the repeat runs; an effect the other way counts as inactive or inconclusive; also: nearly all actives have a fitted effect of over 55% in size; also: potency is read from the fitted curve at half-maximal effect); conditions: P450-Glo CYP2C9 enzyme assay, luciferin luminescence; series mostly up to 57.4 µM
Outline: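 Luminescence, after 20 min with luciferin detection reagent, reflected CYP2C9 turnover during a 1 h NADPH-driven reaction at 37C. Enzyme-substrate mix contained 0.4% bovine serum albumin and was preincubated with compound 10 min at room temperature.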

Catechol O-methyltransferase (Homo sapiens), sequence (P21964 whole entry, looked up): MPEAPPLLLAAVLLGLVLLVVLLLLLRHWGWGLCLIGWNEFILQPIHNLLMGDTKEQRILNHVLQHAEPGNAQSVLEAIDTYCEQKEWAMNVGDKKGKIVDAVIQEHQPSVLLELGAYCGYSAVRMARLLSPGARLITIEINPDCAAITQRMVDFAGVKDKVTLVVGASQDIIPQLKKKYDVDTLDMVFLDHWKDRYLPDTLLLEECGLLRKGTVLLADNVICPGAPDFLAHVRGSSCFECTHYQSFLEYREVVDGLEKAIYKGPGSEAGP
Phenylethanolamine N-methyltransferase (Homo sapiens), sequence (P11086 whole entry, looked up): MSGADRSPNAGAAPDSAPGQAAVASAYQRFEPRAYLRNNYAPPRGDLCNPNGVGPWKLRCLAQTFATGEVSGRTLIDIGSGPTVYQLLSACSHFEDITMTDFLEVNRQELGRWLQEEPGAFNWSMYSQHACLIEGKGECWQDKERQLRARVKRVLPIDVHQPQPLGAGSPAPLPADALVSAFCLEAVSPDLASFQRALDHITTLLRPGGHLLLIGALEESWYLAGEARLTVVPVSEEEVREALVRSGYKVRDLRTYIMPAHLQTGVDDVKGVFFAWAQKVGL
Nicotinamide N-methyltransferase (Homo sapiens), sequence (P40261 whole entry, looked up): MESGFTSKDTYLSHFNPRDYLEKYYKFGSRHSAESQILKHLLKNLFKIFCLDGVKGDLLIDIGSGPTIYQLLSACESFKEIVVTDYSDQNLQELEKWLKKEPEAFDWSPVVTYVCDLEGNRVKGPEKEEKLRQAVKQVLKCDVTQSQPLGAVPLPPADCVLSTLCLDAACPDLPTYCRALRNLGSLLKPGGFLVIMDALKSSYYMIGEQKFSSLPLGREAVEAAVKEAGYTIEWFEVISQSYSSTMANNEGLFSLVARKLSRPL
Calcium and integrin-binding protein 1 (Homo sapiens), sequence (Q99828 whole entry, looked up): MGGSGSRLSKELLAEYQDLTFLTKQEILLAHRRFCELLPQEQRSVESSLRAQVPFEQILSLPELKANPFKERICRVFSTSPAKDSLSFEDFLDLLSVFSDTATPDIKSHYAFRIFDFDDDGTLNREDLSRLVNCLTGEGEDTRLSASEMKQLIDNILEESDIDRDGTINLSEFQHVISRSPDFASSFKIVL
Cytochrome P450 2C9 (Homo sapiens), sequence (P11712 whole entry, looked up): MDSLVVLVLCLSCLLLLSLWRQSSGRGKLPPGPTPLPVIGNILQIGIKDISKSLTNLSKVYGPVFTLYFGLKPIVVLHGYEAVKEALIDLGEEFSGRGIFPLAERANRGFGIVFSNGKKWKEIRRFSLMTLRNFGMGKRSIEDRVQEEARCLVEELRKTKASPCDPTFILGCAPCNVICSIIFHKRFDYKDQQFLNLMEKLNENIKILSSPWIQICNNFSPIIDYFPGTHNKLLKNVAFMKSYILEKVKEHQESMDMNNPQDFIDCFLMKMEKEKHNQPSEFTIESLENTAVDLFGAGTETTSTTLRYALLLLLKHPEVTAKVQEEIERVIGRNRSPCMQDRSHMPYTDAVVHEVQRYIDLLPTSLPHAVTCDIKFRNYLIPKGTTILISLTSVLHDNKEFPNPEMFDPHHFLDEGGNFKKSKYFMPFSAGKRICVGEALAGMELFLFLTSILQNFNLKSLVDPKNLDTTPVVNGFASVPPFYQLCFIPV
Cytochrome P450 2D6 (Homo sapiens), sequence (P10635 whole entry, looked up): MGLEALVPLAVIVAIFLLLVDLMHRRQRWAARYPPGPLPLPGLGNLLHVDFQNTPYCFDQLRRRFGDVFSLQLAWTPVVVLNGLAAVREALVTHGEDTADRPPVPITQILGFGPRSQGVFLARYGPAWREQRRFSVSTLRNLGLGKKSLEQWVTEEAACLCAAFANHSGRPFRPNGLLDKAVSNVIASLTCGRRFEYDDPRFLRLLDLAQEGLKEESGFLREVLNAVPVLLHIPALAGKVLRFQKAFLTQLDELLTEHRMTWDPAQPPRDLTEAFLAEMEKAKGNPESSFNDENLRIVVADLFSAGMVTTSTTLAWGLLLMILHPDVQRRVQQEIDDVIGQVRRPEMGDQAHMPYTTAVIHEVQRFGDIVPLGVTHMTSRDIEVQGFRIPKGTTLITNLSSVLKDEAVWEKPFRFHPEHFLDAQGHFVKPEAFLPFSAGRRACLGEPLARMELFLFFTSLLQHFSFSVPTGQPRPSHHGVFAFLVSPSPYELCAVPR

## CNC(=O)c1ccccc1Nc1nc(Nc2ccc(N3CCNCC3)cc2)ncc1Cl
[1]
  Potency: inactive
[2]
  Potency: inactive
[3]
  Potency: 103 nM (active)
[4]
  Potency: inactive
[5]
  activity: -21.5%
[6]
  activity change, negative = inhibition: -14.2%
[7]
  activity: -58.7%
[8]
  activity: -30.9%

## CC(C)C(CO)Nc1nc(Nc2ccc(C(=O)O)c(Cl)c2)c2ncn(C(C)C)c2n1 (stereo unspecified)
[1]
  Potency: inactive
[2]
  Potency: inactive
[3]
  Potency: inactive
[4]
  Potency: inactive

## CN(C)C(=O)NC1CCC(CCN2CCN(c3cccc(Cl)c3Cl)CC2)CC1 (stereo unspecified)
[1]
  Potency: inactive
[2]
  Potency: 12000 nM (active)
[3]
  activity change, negative = viability loss: 3.61% [at 9.23 µM] (inactive)
[4]
  activity change, negative = cell killing: 2.1% [at 9.23 µM] (inactive)

## CC(=O)SCC(=O)c1ccc(NS(=O)(=O)c2ccc(OCCCN(C)C)cc2)nc1
[1]
  Potency: inactive
[2]
  Potency: inactive
[3]
  Potency: 1290 nM (active)
[4]
  Potency: 1.15 µM (active)

## COc1ccccc1NC(=O)OCC1CCN(C(=O)OC(C)(C)C)CC1
[1]
  Potency: inactive
[9]
  Potency: inactive
[3]
  Potency: inactive

## CCOC(=O)c1sc(NC(=O)[C@H](C(C)C)n2c(=O)[nH]c3ccccc3c2=O)nc1C
[1]
  Potency: inactive
[9]
  Potency: 4770 nM (active)

## COc1ccc(C2(O)CCC(N3CC[C@@H](NC(=O)CNC(=O)c4cccc(C(F)(F)F)c4)C3)CC2)cn1 (stereo partly specified)
[1]
  Potency: inactive
[2]
  Potency: 10700 nM (active)
[3]
  Potency: inactive
[5]
  activity: -5.05%
[6]
  activity change, negative = inhibition: -4.96%
[7]
  activity: 0.219%
[8]
  activity: 0.417%

## Nc1nc(-n2cc(C(=O)O)c(=O)c3cc(F)c(N4CC(O)C4)c(Cl)c32)c(F)cc1F
[1]
  Potency: inactive
[2]
  Potency: inactive
[3]
  Potency: inactive
[4]
  Potency: inactive
[5]
  activity: -21.4%
[6]
  activity change, negative = inhibition: 0.345%
[7]
  activity: -1.6%
[8]
  activity: -1.85%

## CCc1cccc(CC)c1NC(=O)c1nn(C)c2c1CCc1cnc(Nc3ccc(C(=O)NC4CCN(C)CC4)cc3OC(F)(F)F)nc1-2
[1]
  Potency: inactive
[2]
  Potency: 9280 nM (active)
[4]
  Potency: 1.78 µM (active)

## CC(C)c1cc(CNc2nc(Nc3cc(C4CC4)[nH]n3)cc(N3CCN(C)CC3)n2)on1
[1]
  Potency: inactive
[2]
  Potency: 2680 nM (active)
[3]
  Potency: 64.9 nM (active) and 525 nM (active)
[4]
  Potency: 29 nM (active) and 66.1 nM (active)
[5]
  activity: -7.12%
[6]
  activity change, negative = inhibition: -5.05%
[7]
  activity: -12.7%
[8]
  activity: -6.69%

## O=c1[nH]ccc2cc(OC3CCNCC3)ccc12
[1]
  Potency: inactive
[9]
  Potency: inactive

## CC(C)c1nc(-c2ccc(NC(=O)Nc3cccc(C(F)(F)F)c3)c3ccccc23)c2c(N)nccn12
[1]
  Potency: inactive
[2]
  Potency: 67.4 nM (active)
[3]
  Potency: 578 nM (active)
[4]
  Potency: 1.45 µM (active)
[5]
  activity: -5.14%
[6]
  activity change, negative = inhibition: -2.79%
[7]
  activity: -2.22%
[8]
  activity: -6.27%
